Screen size: about 2,400 compounds; about 20 (0.8%) were called active. Roughly 19% stayed inconclusive and do not appear here.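 How the source made its calls: active means fitted half-maximal concentration for signal decrease at or below twice the top tested dose, in every repeat run; inconclusive means repeat runs disagree, or flat partial inhibition, or poor fit; inactive means all runs flat, wrong-direction or potency beyond limit.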 The list is a sample of the results. Potency and affinity values are given separately.
experiment: GFP reporter loss versus dox-driven RFP – NIH3T3 R4 cells, cherry-pick, set 4, dose response (AID 588827); details: NIH3T3 R4 HSF-1 GFP reporter, heat shock, 48 h; series mostly up to 19.5 µM; activity change, negative = inhibition: at the top concentration;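 further: 0% = neutral control wells and -100% = didemnin B at 400 nM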

Activity change, negative = inhibition, inactive:
Nc1ncnc2oc(-c3ccco3)c(-c3ccco3)c12 -24.9%, CCN1CC2([N+](=O)[O-])C=CC(=O)C([N+](=O)[O-])(C1)C2CC(=O)c1ccccc1 (centres undefined) -27.8%, CCOC(=O)c1c(N)sc2c(O)c(Br)ccc12 -15.5%, Cc1[nH]c2ccccc2c1/C=C/c1nc2ccccc2c(=O)n1-c1cccc([N+](=O)[O-])c1 -7.65%, O=C(c1ccc([N+](=O)[O-])s1)N1CCN(c2cccc(Cl)c2)CC1 -14.1%, O=C(O)c1cccc(COc2ccc3c(c2)CCC3)c1 19.3%, CC(C)c1ccc(-c2nc3ccccc3s2)cc1 -15.1%, CC1=Nc2ccc(C)c3nc(C)cc(c23)N1c1ccc(C)cc1 -23.6%, N#Cc1cc2c(nc1SCC(=O)N1CCOCC1)CCCCC2 -3.19%, COc1ccc(/C=C/C(=O)Oc2ccc(/C=N/NC(=O)COc3c(C)cccc3C)cc2)cc1 -5.78%, CCN(c1ccccc1)S(=O)(=O)c1cnc[nH]1 21.3%, COc1ccccc1N=Nc1ccc(O)c2ncccc12 -0.842%, COc1cccc(NC(=O)Nc2nnc(Cc3ccccc3F)s2)c1 -18.8%, COc1ccccc1C(=O)NCCC(=O)NNC(=O)Cn1ccc(C(F)(F)F)n1 -21.8%, Nc1nc(Cl)nc2ccc(Br)cc12 -19%, CCN1CCN(/C=N/c2nc3c(s2)CCCC3)CC1 -11.3%, Cn1c(=O)c2c(nc(Oc3cccc(O)c3)n2C)n(C)c1=O -12.2%, Cc1ccc(NC(=O)CCN2C(=O)C3CCCCC3C2=O)cc1[N+](=O)[O-] (centres undefined) 28.3%, O=C(CCCCCn1c(=S)[nH]c2cc3c(cc2c1=O)OCO3)N1CCN(C(=O)c2ccco2)CC1 -18.7%, CCCCOc1ccc(N=Cc2ccc[nH]2)cc1 -5.17%, CCOc1ccc(-c2nc(CSCC(=O)N3CCN(c4cccc(OC)c4)CC3)c(C)o2)cc1 -28.1%, O=C(NCCN1CCCCC1)Nc1ccccc1Cl -21.1%, CCC1CCCCN1CCCNC(=O)CSc1nc2nc(C)c(Cc3ccc(C)cc3)c(C)n2n1 (centres undefined) 7.1%, O=C(Nc1ccc2c(c1)ncn2C1CCCCC1)c1ccco1 -27%, CC(C)(C)c1ccc(C(=O)NC(=S)Nc2nc3c(s2)CCCC3)cc1 -26.4%, N#Cc1nc(-c2ccco2)oc1N1CCN(Cc2ccccc2)CC1 -1.82%, COc1ccc(S(=O)(=O)/C(C#N)=C/Nc2cccc(OC)c2)cc1 -13.2%, CCCC[C@@H]1C[C@H]1[C@@H](NC(=O)c1ccco1)c1ccc(Cl)cc1 -16.9%, Cc1ccc(C(=O)Nc2cccc(C(F)(F)F)c2)cc1NC(=O)c1ccno1 2.88%, Fc1ccc(CO/N=C/C2=C(Cl)c3ccccc3CC2)cc1 -14.4%, COc1ccc(-n2c(C)c(C(C)=O)c(C(C)=O)c2C)cc1 -21.1%, CSc1ncccc1C(=O)N1CCCC(N2CCN(c3ccccc3F)CC2)C1 (centres undefined) 6.57%, CC(=O)N/C(=N\c1nc(C)cc(C)n1)Nc1ccc2ccccc2c1 -10.8%, Cc1ccc(/C=C(\NC(=O)c2ccccc2)C(=O)N2CCCC2C(=O)O)cc1 (centres undefined) -6.42%, COc1ccc(NC(=S)Nc2ccc(C)c(S(=O)(=O)N3CCCCC3)c2)cc1 -33.6%, Oc1ccccc1CNc1ccc(OC(F)(F)F)cc1 -21.3%, CCOc1c2ccc(C(=O)NCc3ccccc3OC)cc2nn1CC -2.38%, CC(O/N=C\c1ccccc1O)C(=O)Nc1ccccc1C(=O)N1CCOCC1 (centres undefined) 4.38%, COc1cccc(N(C(=O)c2cccs2)c2nc3ccccc3s2)c1 -7.54%, CCOc1cc(C#N)c(NC(=O)c2cccnc2Cl)cc1OCC -7.83%, C=CCSc1nc2ccccc2n1C(=O)/C=C/c1cc(OC)c(OC)c(OC)c1 2.52%, O=C(Nc1ccc(N2CCCCC2)cc1)c1ccccn1 14.8%, Cc1cc(C)c(N=C2SCC(=O)N2Cc2ccco2)c(C)c1 13.7%, O=C(NC(=O)c1cccc(F)c1)OC[C@@H]1CCCN2CCCC[C@H]12 -8.55%, CCCCN(C(=O)COc1ccc(C)cc1OC)c1c(N)n(CCC)c(=O)[nH]c1=O -8.36%, Cc1cc(C)c2c(c1)/C(=N/NS(=O)(=O)c1ccc(Br)cc1)CCC2 -11.3%, Cc1ccc(N(C)C(=O)CN(C)S(=O)(=O)c2ccc3c(c2)n(C)c(=O)c(=O)n3C)cc1 -5.74%, CCC(=O)Nc1cc2nn(-c3ccc(C)cc3)nc2cc1C -26.2%, O=C1C(Cc2ccccc2)Nc2ncnc(N3CCN(c4ccccc4)CC3)c2N1Cc1ccccc1 (centres undefined) -9.33%, O=C(CSC(=S)N1CCCCC1)Nc1ncc2c(n1)CCCC2=O -1.31%, N#Cc1c(SCC(=O)Nc2nccs2)nc2c(c1-c1ccco1)CCCC2 31.6%, CCN1C(=O)[C@H]2[C@@H](c3ccc(C)cc3)N3C(=O)N(c4ccc(C)cc4)C(=O)[C@@]3(C)[C@H]2C1=O 14.5%, CC(C)Cc1csc(NC(=O)c2ccc(F)cc2)c1C(=O)O -14.2%, CCOC(=O)c1ccc(NC(=S)NC(=O)C2CCCC2)cc1 -32%, CCOC(=O)c1ccc(Nc2ncnc3nc[nH]c23)cc1 1.84%, COc1ccc(C(=O)N2CCN=C2SCc2cccnc2)cc1OC 3.94%, COc1ccc(NC(C)=O)cc1NC(=O)CN1CCN(CC(=O)Nc2ccccc2Cl)CC1 -18.4%, CC1(C)CC(=O)C2=C(C1)N(Cc1ccccc1)C(=O)C2(NC(=O)C(C)(C)C)C(F)(F)F (centres undefined) 1.22%, Cc1ccc(C(=O)CSc2cnc3ccccc3n2)cc1C -15.7%, C/C(=N\NC1=NCCN1)c1ccc(N)c([N+](=O)[O-])c1 -5.31%, Cc1ccc(OCC(=O)Nc2ccccc2C(=O)N2CCCCC2)cc1 -11.1%, CCN(CC)S(=O)(=O)c1cccc(NC(=O)CCNC(=O)NC23CC4CC(CC(C4)C2)C3)c1 -25.2%, Cc1cccc(CS(=O)(=O)Cc2ccc(C(=O)NCc3cccs3)o2)c1 -20.7%, CC(C)OCCCn1c(NN)nc2ccccc2c1=O -8.01%, COc1nc(N)c(C#N)c(-c2ccc(N(C)CCC#N)cc2)c1C#N -15.4%, CCCSc1nnc(CNS(=O)(=O)c2ccc(C)cc2)n1C 15.3%, Cc1ccc(CSCC(=O)N(C)CC(=O)Nc2ccc(C)cc2)cc1 -13.1%, COc1ccc(O)c(-c2c(-c3ccc(Cl)cc3)n[nH]c2C)c1 -9.04%, COc1ccc(NCc2nnc(SCC(=O)Nc3cc(C(F)(F)F)ccc3Cl)o2)cc1 -17.5%
